# Source: PubChem (National Center for Advancing Translational Sciences (NCATS))
# Rows were chosen to be rich in hits. Some 3% of all compounds tested hit in one or more screens of this group.
# Casp7 inh: allosteric or competitive inhibitors of human caspase-7. AID 889. recombinant caspase-7, Ac-DEVD-AFC fluorescence rate. P55210. 75,000 compounds, 0.02% hits. Potency, µM (series often up to 57.5 µM), for inactives: top-dose activity change, negative = inhibition, hits mostly inhibitors; active = well fitted inhibition curve with a large enough effect in the main read-out, with a control signal flat, not every such curve was filed as active; inconclusive = small, poorly fitted or top-dose-only effect, or a change in a side signal; also: % of control where 0% means no effect
# 15-hLO-2 inh: inhibitors of human 15-lipoxygenase 2 (ALOX15B); purified 15hLO-2, xylenol orange hydroperoxide absorbance; Potency, µM (titrated, usually from 57.1 µM), for inactives: top-dose activity change, negative = inhibition, hits mostly inhibitors; 110,000 compounds, 0.56% hits; AID 881; also: % is scaled to controls: 0 for no effect and ±100 for the full control effect; nearly all actives have a fitted effect of over 60% in size
#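 Purified human 15hLO-2 (50 nM final) preincubated with compounds 15 min at room temperature in 25 mM Hepes pH 7.5, 0.01% Triton X-100, then 45 uM arachidonic acid added for 90 min; hydroperoxide detected via ferrous/xylenol orange, 573/405 nm absorbance ratio.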
# TSHR agonist: TSH receptor (human) agonism; HEK293-CNG-TSHR cells (CNG channel as cAMP sensor), membrane potential dye, cAMP; Potency, µM (doses to about 57.1 µM), inactives show at the top dose activation, hits mostly activators; P16473; AID 926; 73,000 compounds, 0.48% hits; active = well fitted activation curve with a large enough effect in the main read-out, with a control signal flat, not every such curve was filed as active; inconclusive = small, poorly fitted or top-dose-only effect, or a change in a side signal; inactive = no such curve, though single readings can be large or run the other way; % of control where 0% means no effect;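 also: the control signal comes from parental cells without the receptor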
# Target sequence (P16473 whole entry, looked up): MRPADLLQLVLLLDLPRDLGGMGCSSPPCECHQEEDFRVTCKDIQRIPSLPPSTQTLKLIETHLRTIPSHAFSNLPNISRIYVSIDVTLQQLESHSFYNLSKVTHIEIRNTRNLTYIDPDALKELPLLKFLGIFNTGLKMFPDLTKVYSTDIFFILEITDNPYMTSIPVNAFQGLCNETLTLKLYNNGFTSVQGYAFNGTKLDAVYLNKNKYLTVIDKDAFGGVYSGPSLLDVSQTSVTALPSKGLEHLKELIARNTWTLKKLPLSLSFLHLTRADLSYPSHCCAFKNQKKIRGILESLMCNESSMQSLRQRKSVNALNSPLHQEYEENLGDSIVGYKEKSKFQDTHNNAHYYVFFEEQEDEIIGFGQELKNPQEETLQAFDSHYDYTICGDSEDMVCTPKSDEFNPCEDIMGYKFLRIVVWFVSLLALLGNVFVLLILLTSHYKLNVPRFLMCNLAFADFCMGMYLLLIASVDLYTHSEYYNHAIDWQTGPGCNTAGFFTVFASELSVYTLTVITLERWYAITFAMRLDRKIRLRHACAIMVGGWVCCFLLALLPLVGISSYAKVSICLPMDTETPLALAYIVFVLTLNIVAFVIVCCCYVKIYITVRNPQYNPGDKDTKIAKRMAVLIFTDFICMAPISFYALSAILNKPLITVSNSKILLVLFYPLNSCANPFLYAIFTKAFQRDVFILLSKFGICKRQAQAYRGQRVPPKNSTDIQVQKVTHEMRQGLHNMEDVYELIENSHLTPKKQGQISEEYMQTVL
#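 HEK 293 cells stably expressing TSHR and a cAMP-gated CNG channel; parental CNG-only cells as counterscreen. Cells preloaded 60 min with membrane potential dye plus 100 uM RO 20-1724, then compound 30 min; fluorescence read at 590 nm.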
# 15-hLO inh: blocks human 15-lipoxygenase activity. P16050. purified 15hLO-1, xylenol orange hydroperoxide absorbance. Potency, µM (series often up to 57.1 µM), for inactives: top-dose activity change, negative = inhibition, hits mostly inhibitors. 74,000 compounds, 1.4% hits; also: % is scaled to controls: 0 for no effect and ±100 for the full control effect; nearly all actives have a fitted effect of over 55% in size
#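 Readout: Fe(III)-xylenol orange absorbance, 573-to-405 nm ratio as reaction progress. Enzyme 40 nM purified human 15hLO-1, substrate 50 uM arachidonic acid, 6 min RT after 15 min compound preincubation; Hepes pH 7.5 buffer with Triton X-100.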
# Caspase-1 inhib: caspase-1 (human) inhibition, allosteric or competitive | Caspase-1 enzyme, Ac-WEHD-AFC fluorogenic rate | Potency, µM (titrated, usually from 57.5 µM), for inactives: at the highest dose activity change, negative = inhibition, usual class: inhibitors | 75,000 compounds, 0.03% hits | AID 900;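 also: plate controls were vehicle for no effect and no substrate for full effect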
# HEK293 cAMP cs: counter-screen for TSHR agonists: cAMP increase in parental HEK293. parental HEK293 CNG cAMP sensor, membrane potential fluorescence. Potency, µM (doses to about 57.1 µM), for the others: at the highest dose activation, usual class: activators. 73,000 compounds, 2.5% hits. AID 938; also: % of control where 0% means no effect; nearly all actives have a fitted effect of over 55% in size
#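 Counterscreen for endogenous-receptor signalling: CNG-channel HEK 293 cells report cAMP rise by membrane depolarization. After 60 min dye equilibration with 100 uM RO 20-1724, compounds incubated 30 min before bottom-read fluorescence at 590 nm.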
# Numbers without * were called inactive; ? = inconclusive; . = no result shown; [ ] = dose if it differs, or a comment. Unless noted, calls follow the shape of the dose curve; as a rule, active = well fitted curve in the direction sought with a large enough effect; inconclusive = small, poorly fitted or top-dose-only effect, or another doubt; inactive = no such curve, though single readings can be large; an effect the other way counts as inactive or inconclusive. Potency is read from the fitted curve at half-maximal effect.
SMILES,Casp7 inh,15-hLO-2 inh,TSHR agonist,15-hLO inh,Caspase-1 inhib,HEK293 cAMP cs
CCC(=O)Nc1cccc(NC(=O)c2cc3ccccc3o2)c1,0%,-3%,14%,-13%,2%,8%
CN(c1ccccc1)C(c1ccc(F)cc1)c1nnnn1CC1CCCO1 (stereo not drawn),-1%,0%,?,-21%,0%,?
CCCC/C=C/C(NC(=O)Oc1cccc(C(F)(F)F)c1)c1ccccc1 (stereo not drawn),-4%,13%,?,.,1%,25µM*
Cc1ccc2c(Cl)cc(Cl)c(O)c2n1,0%,-2%,.,-7%,0%,.
COc1ccc(C[C@@H]2c3cc(OC)c(OC)cc3CC[N@+]2(C)CCC(=O)OCCCCCOC(=O)CC[N@@+]2(C)CCc3cc(OC)c(OC)cc3[C@H]2Cc2ccc(OC)c(OC)c2)cc1OC,-4%[25.7 µM],18%[25.6 µM],-11%[25.6 µM],5%[25.6 µM],-9%[25.7 µM],-6%[25.6 µM]
Cc1nc2cnc(N3CCN(C)CC3)nc2n(C2CC2)c1=O,-24%,29%,-3%,5%,-19%,2%
COc1ccccc1CNc1ncncc1-c1cccc(C#N)c1,0%,2%,26%,3%,-1%,18%
CCCCC(=O)NCCc1c(Cc2ccccc2)[nH]c2ccccc12,0%,2%,.,?,-3%,13%
N#C/C(=C/c1ccc(N2CCOCC2)o1)c1ccc(Cl)cc1,.,10µM*,.,.,.,.
CCOc1ccc2[nH]c(=O)c(CN(Cc3cccs3)Cc3nnnn3C(C)(C)CC)cc2c1,1%,13%,?,-9%,-4%,20µM*
COc1cccc(Cn2c(=O)c(CCc3ccccc3)nc3cnc(N4CCN(C)CC4)nc32)c1,-15%,27%,-14%,-15%,-10%,-25%
C=CCn1c(N)c(C(=O)NCCC2=CCCCC2)sc1=S,-4%,?,-18%,25µM*,-7%,-13%
C=CC(C)(O)CC/C=C(\C)CCC=C(C)C (stereo not drawn),-1%,5%,.,13µM*,3%,.
COc1cc2cc3c4c(cc(OC)c(OC)c4c2cc1OC)CCN3C,?,13µM*,?,-12%[25.6 µM],.,-63%
CCOC(=O)Nc1sc2c(c1C(=O)OCC)CCC2,0%,7%,13%,-5%,-4%,12%
O=C(CCN1c2ccccc2Sc2ccccc21)OCc1nnc(-c2ccccc2)o1,.,-11%,10%,?,-1%,29%
CCOC(=O)OCC1OC(C#Cc2ccccc2)C=CC1OC(=O)OCC (stereo not drawn),-1%[11.5 µM],.,0%[11.4 µM],-5%[11.4 µM],?,-2%[11.4 µM]
CCC(C)(C)NC(=O)C(c1ccc(C)o1)N(Cc1cccs1)C(=O)Cn1nnc2ccccc21 (stereo not drawn),0%,?,?,-21%,0%,16µM*
CCc1cc2c(nc1CC)CCN(CC/C(C)=N/OC[C@@H](O)COCc1ccco1)C2,3%[11.5 µM],.,1%[11.4 µM],-1%[11.4 µM],2%[11.5 µM],12%[11.4 µM]
COc1ccc(CCNC(=S)NC(=O)c2ccccc2)cc1OC,.,13µM*,.,.,.,.
CCOc1ccc2nc(SCC(=O)N3CCCCCC3)c(C#N)cc2c1,-18%,-10%,?,?,-16%,16µM*
Cc1ccccc1OCC(=O)Nc1ccccc1N1CCCCC1,-1%,6%,?,?,-2%,?
COc1ccc([C@@H]2CNC(=O)C2)cc1OC1CCCC1,-1%,3%,6%,?,0%,-3%
Cn1c(N)c(C(=O)NCc2ccccc2)sc1=S,-4%,-13%,29%[11.4 µM],13µM*,-6%,5%
C1CCCNCC1,2%,-9%,-3%,4%,-4%,17%
SMILES,Casp7 inh,15-hLO-2 inh,TSHR agonist,15-hLO inh,Caspase-1 inhib,HEK293 cAMP cs
CC1CCC(C(C)C)C2=C1C(C#N)(C#N)C(C#N)(C#N)C(c1ccccc1)N2 (stereo not drawn),.,10µM*,.,.,.,.
CNc1ncnc2ccc(-c3ccccc3OC)cc12,0%,27%,7%,-13%,3%,16%
CC(C)(C)n1nnnc1C(c1cccs1)N(Cc1cccnc1)Cc1ccco1 (stereo not drawn),.,21%,.,.,.,.
Cc1nc(SCC(=O)Nc2ccccc2)c2oc3ccccc3c2n1,0%,-12%,16µM*,5%,-1%,27%
COc1ccc(-c2cc(C(=O)N3CCc4ccccc4C3)no2)cc1OC,-5%,10%,7%[11.4 µM],-14%,-2%,25%
CCC(=O)OCC(=O)C1(OC(=O)CC)C(C)CC2C3C(Cl)CC4=CC(=O)C=C[C@@]4(C)C3C(O)C[C@@]21C (stereo partly drawn),0%,-8%,.,-6%,-1%,.
COc1ccc2c(c1)c(=O)c(Br)c(C)n2Cc1ccccc1,-1%,12%,?,-1%,-2%,32µM*
Cc1ccc(-c2[nH]nc3c2C(c2ccoc2)C(C#N)=C(N)O3)cc1C (stereo not drawn),-1%,0%,?,25µM*,0%,?
O=c1c(-c2cccs2)nc2cnc(N3CCOCC3)nc2n1-c1ccccc1,?,-8%,4%,-12%,.,26%
CCCCn1c(SCC(N)=O)nnc1-c1ccco1,1%,-2%,8%,10%,3%,20%
Cc1cc(Nc2cccc(F)c2)nc(-c2ccccc2O)n1,-14%,9%,?,10µM*,-19%,-39%
COc1ccccc1CNc1ncnc2ccc(-c3cccc(C#N)c3)cc12,-6%,46%,?,-10%,-4%,?
N#Cc1nc(-c2ccco2)oc1N1CCc2ccccc2C1,-8%,-8%,?,-26%,-6%,25µM*
Nc1c(S(=O)(=O)c2cccc(Cl)c2)c2nc3ccccc3nc2n1/N=C/c1ccc(O)c(O)c1,-10%,?,-9%,16µM*,-3%,7%
COc1ccc(CCCO[C@@H](Cn2ccnc2)c2ccc(OC)cc2)cc1,-2%,30%,?,-12%[25.6 µM],-1%,32µM*
COc1ccc(N2CCN(C(=O)CSc3nnc(C)c(=O)[nH]3)CC2)cc1,0%,8%,?,-4%,0%,1.3µM*
CCOc1ccc2nc(NC(=O)c3ccoc3C)sc2c1,-1%,17%,-5%[11.4 µM],4µM*,-1%,-10%[11.4 µM]
Cc1ccc(-c2nnn(CC(=O)N(Cc3cccs3)C(C(=O)NC3CCCCC3)c3ccco3)n2)o1 (stereo not drawn),.,0%,.,.,.,.
O=C1/C(=C/c2ccc(N3CCOCC3)o2)SC(=Nc2ccccc2)N1CCc1c[nH]c2ccccc12,.,4µM*,.,.,.,.
